Sfp PPTase inh: inhibitors of Bacillus subtilis Sfp phosphopantetheinyl transferase; 310,000 tested, 3.5% active; Potency, µM, without a hit: largest response in the series, negative = inhibition, actives largely listed as inhibitors; Q9F4F7; Biochemical Sfp PPTase activity, qHTS; AID 1490;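 note: the enzyme is Sfp with the accession as filed and its product quenches rhodamine fluorescence; 0% = enzyme reaction without inhibitor and -100% = no enzyme wells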
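Sfp 15 nM + cpd, 15 min RT; start w/ rhodamine-CoA 5 uM, BHQ-2-YbbR 12.5 uM (final); 50 mM Hepes pH 7.6, 10 mM MgCl2, 0.01% NP-40, 0.01% BSA; read 525/598 nm at 0 and 30 min.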
VDR inhibitor: blocks the human vitamin D receptor; VDR-SRC2-3 peptide fluorescence polarization, 2 h; Potency, µM, inactives show max response, negative = inhibition, usual class: inhibitors; 400,000 tested, 0.93% active; AID 504847
Target sequence (P11473 whole entry, looked up): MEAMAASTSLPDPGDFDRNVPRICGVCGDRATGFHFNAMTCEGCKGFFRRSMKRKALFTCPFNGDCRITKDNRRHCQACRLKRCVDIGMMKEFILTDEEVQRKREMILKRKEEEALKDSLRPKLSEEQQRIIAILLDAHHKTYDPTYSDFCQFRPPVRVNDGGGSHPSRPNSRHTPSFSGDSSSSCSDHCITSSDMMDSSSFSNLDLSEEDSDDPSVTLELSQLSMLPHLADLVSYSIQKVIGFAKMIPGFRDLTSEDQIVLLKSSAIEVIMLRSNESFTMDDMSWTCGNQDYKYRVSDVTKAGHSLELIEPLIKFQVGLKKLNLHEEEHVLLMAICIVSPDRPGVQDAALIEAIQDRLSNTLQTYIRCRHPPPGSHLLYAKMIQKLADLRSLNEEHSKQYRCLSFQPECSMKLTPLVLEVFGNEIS
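Fluorescence polarization assay of small-molecule disruption of VDR binding to coregulator peptide SRC2-3. Compounds and controls pin-transferred, then read after 2 h incubation at ambient room temperature.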
PLK1 PBD block: blocks phosphopeptide binding to human PLK1 polo-box domain | P53350 | Plk1 PBD binding of FITC phosphopeptide, fluorescence polarization | Potency, µM, for the others: max response, negative = inhibition, usual class: inhibitors | 360,000 tested, 2.8% active | AID 720504; note: series mostly up to about 57 µM; nearly all actives have a fitted effect of over 65% in size
TrxR1 inh: blocks rat thioredoxin reductase 1. recombinant rTrxR1, NADPH fluorescence consumption, selenite substrate. AID 588453. Potency, µM (top dose mostly 114 µM), for inactives: at the top dose activity change, negative = inhibition, most hits filed as inhibitors. 390,000 tested, 1% active; note: nearly all actives have a fitted effect of over 65% in size
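Rat TrxR1 (90 nM in the dispensed reagent) was pre-reduced with 400 uM NADPH for 5 min at room temperature, then incubated with compound for 15 min. After 400 uM selenite was added, NADPH fluorescence (Ex 340/Em 450 nm) was followed for 8 min.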
mIDH1 inhibitor: blocks human mutant IDH1 R132H enzyme; IDH1-R132H enzyme, NADPH consumption, diaphorase/resazurin fluorescence; AID 602179; Potency, µM (doses to about 76.6 µM), for inactives: at the top dose activity change, negative = inhibition, most hits filed as inhibitors; 390,000 tested, 0.093% active; note: nearly all actives have a fitted effect of over 65% in size
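IDH1-R132H (0.5 ug/mL dispensed) in pH 7.5 Tris buffer was preincubated 30 min with compound, then given a substrate mix of 0.016 mM NADPH and 2 mM alpha-KG for 80 min at room temperature; remaining NADPH was read by diaphorase/resazurin fluorescence.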
TrxR1 substrate: rat thioredoxin reductase 1 substrate activity; O89049; Potency, µM (top dose mostly 114 µM), inactives show top-dose activity change, negative = substrate turnover; 390,000 tested, 0.01% active; purified TrxR1 substrate turnover, NADPH consumption readout; note: nearly all actives have a fitted effect of over 50% in size
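Rat TrxR1, dispensed at 90 nM, was prereduced with 400 uM NADPH (final) for 5 min at ~22 deg C, then incubated with compound 15 min before 400 uM selenite. A first-read NADPH fluorescence drop versus no-compound background flagged substrates.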
* marks the source's active call; other numbers are inactive results; ? = inconclusive; / = no result shown; [ ] = dose if it differs, or a comment. Shown are actives, neighbours in structure and some others; about 5.2% of the full set was active somewhere. Calls come from the whole dose curve; as a rule, active = well fitted curve in the direction sought with a large enough effect; inconclusive = small, poorly fitted or top-dose-only effect, or another doubt; inactive = no such curve, though single readings can be large; an effect the other way counts as inactive or inconclusive. Unless noted, % is set by controls: 0 for no effect and ±100 for the full control effect; potency is the fitted concentration of half-maximal effect.

SMILES	Sfp PPTase inh	VDR inhibitor	PLK1 PBD block	TrxR1 inh	mIDH1 inhibitor	TrxR1 substrate
COC1=C(c2ccccc2)C(=O)c2ccccc2C1=O	3%	-20%	?	38%[57.1 µM]	4%	2%[57.1 µM]
COc1cccc(C2=CC(c3ccc(N(C)C)cc3)n3nnnc3N2)c1 (stereo not drawn)	-16%	-12%	5%	?	1%	-3%
COc1ccc(CCN(C)C(=O)CCNS(=O)(=O)c2ccccc2C(F)(F)F)cc1OC	/	-7%	-5%	49%	-5%	4%
CSc1nnc2c3c4c(sc3nc(-n3nc(C)cc3C)n12)COC(C)(C)C4	-11%	?	3.4µM*	-15%	0%	-12%
Cc1ccc(NC(=O)CSc2nccn2Cc2ccc3c(c2)OCO3)c(C)c1	/	16%	/	14%[57.1 µM]	30%	-2%[57.1 µM]
CCOC(=O)C1CCCN(CC(=O)Nc2c(F)c(F)c(F)c(F)c2F)C1 (stereo not drawn)	9%	-16%	-8%	21%	9%	6%
Cn1cc(C(c2ccccc2OCC(=O)O)c2cn(C)c3ccccc23)c2ccccc21	-3%	40µM*	3µM*	-8%[57.1 µM]	-26%	-7%
COc1ccccc1CNC(=O)C12CC3CC(CC(C3)C1)C2	11%	-19%	27µM*	11%[57.1 µM]	5%	2%[57.1 µM]
Cc1ccc(-c2nnn(CC(=O)N(Cc3ccc(F)cc3)C(C(=O)NC3CCCC3)c3ccncc3)n2)o1 (stereo not drawn)	40µM*	8%	-3%	-6%	1%	5%
Cc1cc(C2=NNC(=NC3CC3)SC2)c(C)n1Cc1ccco1	?	?	?	12%	-19%	0%
CCCCCCCCCCn1c2c(c(=N)c3c1CCC3)CCC2	28µM*	-24%	-5%	11%	4%	11%
COC(=O)c1c(SC)nc2ccccc2c1OCc1ccccc1C	/	7%	/	19%[57.1 µM]	-9%	0%[57.1 µM]
CCC1=NN2C(=N)/C(=C/c3ccc(OS(=O)(=O)c4ccccc4)c(OC)c3)C(=O)N=C2S1	-3%	-25%	19µM*	2%	-12%	2%
COc1ccc(NS(=O)(=O)c2cc(NC(=O)c3ccccn3)ccc2OC)cc1Br	/	13%	4%	16%	11%	-4%
O=C(CSc1ccc(-c2ccco2)nn1)NCCc1ccccc1	32µM*	7%	-8%	18µM*	-1%	3%
CCc1cccc(Nc2cc(C)nc3ncnn23)c1	2%	-28%	24µM*	6%[57.1 µM]	5%	7%[57.1 µM]
COC(=O)c1sc(N2C(=O)C(O)=C(C(=O)c3ccc(C)o3)C2c2ccco2)nc1C (stereo not drawn)	12%	-12%	30µM*	?	1%	-7%
c1cc(CNc2ccc(N3CCOCC3)cc2)ccn1	50µM*	?	-10%	-8%[57.1 µM]	16%	8%[57.1 µM]
Cc1ccsc1CN(C)CC(=O)Nc1ccccc1C(=O)NC1CC1	/	1%	-1%	13%[57.1 µM]	-2%	6%[57.1 µM]
CCC(=O)NC(Nc1sc2c(c1C(=O)OC)CCC2)C(Cl)(Cl)Cl (stereo not drawn)	20µM*	-18%	-7%	-8%	3%	-3%
CC1(C)CC(=O)C(C=NCCCN2CCOCC2)=C(O)C1	3%	-17%	30µM*	?	10%	8%[57.1 µM]
C=Cc1c(C)/c2[n-]/c1=C\c1[n-]c(c(CC)c1C)/C=c1\[n-]c3c(c1C)C(=O)C(C(=O)[O-])C=3c1[n-]c(c(C)c1CCC(=O)[O-])\C=2.[Cu].[Na+].[Na+] (stereo not drawn)	45µM*	32µM*	/	/	/	/
CC(C)CNC(=O)C(=O)Nc1cc2c3c(c1)C(C)C(=O)N3CCC2 (stereo not drawn)	9%	6%	-13%	10%	1%	-1%
O=P1(O)OP(=O)(O)OP(=O)(O)O1.[Al]	11%	0%	/	/	/	/
O=C(/C=C/c1ccc(-c2ccccc2[N+](=O)[O-])o1)c1ccco1	?	?	-19%	-1%[57.1 µM]	11%	0%[57.1 µM]
SMILES	Sfp PPTase inh	VDR inhibitor	PLK1 PBD block	TrxR1 inh	mIDH1 inhibitor	TrxR1 substrate
S=c1[nH]nc2nnc3ccccc3n12	56µM*	-12%	-12%	-35%	2%	-8%
COc1cc(/C=C2\N=C(C)OC2=O)cc(OC)c1OC	6%	40µM*	-11%	45µM*	3%	5%
COc1ccc(C)cc1S(=O)(=O)N1CCN(c2cccc(Cl)c2)CC1	/	-12%	/	31%	30%	2%
CN(C(=S)NC(=O)C1(C)CC1(Cl)Cl)c1ccccc1 (stereo not drawn)	-9%	1%	-2%	-4%	-5%	-2%
C=CCNC(=O)c1cc(Cl)ccn1	8%	-2%	-24%	17%	-6%	3%
O=C(CCn1c2c(c3ccccc31)CCCC2)NNC(=O)c1ccc(Cl)c([N+](=O)[O-])c1	8%	?	30µM*	-5%	1%	-6%
Cc1ccc(C)c2[nH]c(=O)c(CN(Cc3nnnn3C3CCCCC3)CC3CCCO3)cc12 (stereo not drawn)	79µM*	12%	-7%	?	5%	-1%
CCNC(=O)Nc1nc2ccccc2s1	-1%	0%	8%	2%	4%	2%
O=S(=O)(Nc1nc2ccccc2nc1N1CCc2ccccc2C1)c1ccc(Br)cc1	-15%	-6%	?	7%[57.1 µM]	2%	26%
Cc1cccc(C(=O)N2[C@@H](C(C)C)COc3cc(Br)ccc3S2(=O)=O)c1	/	?	21µM*	6%	7%	-1%
CCc1nc2ccc(C(=O)Nc3ccc(Cl)c(Cl)c3)cn2c1N(C)Cc1ccc(OC)cc1	/	/	-11%	/	/	/
COc1ccc(NC(=O)NCCCN2CCCC2=O)cc1	13%	-5%	-4%	15%	-13%	-1%
Cc1[nH]nc(SCC(=O)N2CCC(C)CC2)c1[N+](=O)[O-]	89µM*	-5%	-8%	11%[57.1 µM]	-11%	10%[57.1 µM]
CNC[C@H](CC1CCCCC1)NC[C@H](Cc1ccccc1)NCCC12CC3CC(CC(C3)C1)C2	45µM*	-5%	-5%	-21%	-9%[38.3 µM]	-9%
COc1ccc(NC(=O)CN(C)CC(=O)c2c(C)[nH]c3ccccc23)cc1	/	-8%	-3%	22µM*	2%	0%
CC1=C(c2ccc(C(C)C)cc2)S(=O)(=O)N=C1N1CCC(C(=O)NCCc2ccco2)CC1	/	5%	/	2%[57.1 µM]	/	-2%[57.1 µM]
CCOc1ccc(N=Cc2ccc([N+](=O)[O-])cc2)c(O)c1	/	/	-24%	/	-7%	/
CCc1ccc(CNc2ccc3c(c2)ncn3CC)cc1	-2%	8%	-2%	1%[57.1 µM]	8%	15%
CSCc1nnc(NC(=O)c2ccc(S(=O)(=O)N(C)C)cc2)o1	?	-13%	13µM*	6%	10%	-5%
COc1cccc(C2C(C(=O)Nc3ccccc3)=C(C)N=c3s/c(=C/c4ccc(OCC(=O)O)cc4)c(=O)n32)c1 (stereo not drawn)	1%	-14%	-11%	-21%	-3%	-20%
Cc1ccc(S(=O)(=O)c2nc(-c3ccco3)oc2SCC(N)=O)cc1	1%	-4%	-23%	79µM*	0%	?
COc1ccc(Nc2cnn(-c3nc4ccccc4s3)c(=O)c2Cl)cc1	?	?	12µM*	3.2µM*	2%	-2%
Cc1cc(C(=O)N2CCN(c3ccc(F)cc3)CC2)on1	1%	22%	-7%	16%[57.1 µM]	-4%	9%[57.1 µM]
CC(C)c1ccc2c(c1)CCC1C(C)(CN)CCCC21C (stereo not drawn)	11µM*	4%	-10%	9%	2%	4%
